The full list was thinned out, with hits kept by preference.
GluA2 TARP mod – modulators of GluA2-stargazin AMPA receptor complexes, primary screen, cell-based, membrane potential dye; calls only at 30 µM; 40,000 compounds, 3.5% hits; AID 1259245, 2017; HEK293 GluA2+stargazin, membrane potential dye (FDSS), glutamate EC50; hits were called plate by plate, in both directions;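 active = any of four per-well response measures lying three or more SD from its plate-wide compound average, in either direction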
GIRK2 activator – activators of NPY4-receptor-primed GIRK2 channels, summary, cell-based, HEK293, thallium flux. activation (% efficacy), % for hits at 37.5 µM. G protein-activated inward rectifier potassium channel 2 (Homo sapiens), P48051. AID 1259324, 2017. 34,000 tested, under 10 active. HEK293 GIRK2/NPY4 cells, thallium flux fluorescence;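 active = primary screen hit, no activity in plain HEK293 cells, and in GIRK2-only cells above 5% efficacy rising with concentration; inactive = the rest, including fluorescent compounds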;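 note: efficacy is normalized control-subtracted fluorescence 15 s after thallium addition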
Target sequence (P48051 whole entry, looked up): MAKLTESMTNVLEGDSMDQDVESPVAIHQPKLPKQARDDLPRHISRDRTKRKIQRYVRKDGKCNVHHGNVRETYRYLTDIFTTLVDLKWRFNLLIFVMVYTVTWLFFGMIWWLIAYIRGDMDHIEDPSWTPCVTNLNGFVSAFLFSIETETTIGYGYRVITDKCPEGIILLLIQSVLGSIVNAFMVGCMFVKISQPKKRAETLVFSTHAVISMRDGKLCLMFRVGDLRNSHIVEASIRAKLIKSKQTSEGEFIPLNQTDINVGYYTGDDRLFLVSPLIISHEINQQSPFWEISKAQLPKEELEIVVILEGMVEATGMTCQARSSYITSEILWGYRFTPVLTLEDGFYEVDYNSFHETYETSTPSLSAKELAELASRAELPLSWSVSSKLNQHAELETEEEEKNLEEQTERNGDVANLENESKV
The depositor's hits bear a star; i = inactive; / = no result given; + = active, no number.

SMILES	GluA2 TARP mod	GIRK2 activator
Cn1ccc(-c2nnc(NC(=O)C3CCCCC3)o2)n1	i	i
CCCOc1ccc(N2CCN(C(=O)c3c(F)cccc3Cl)CC2)nn1	i	i
CC(C)(C)NC(=O)N1CCN(c2cc(N3CCOCC3)ncn2)CC1	+	i
CCOCCn1c(=O)c2c(nc(-n3nc(C)cc3C)n2Cc2ccc(F)cc2)n(C)c1=O	i	i
O=C(c1cc2ccccc2o1)N(C(=O)N1CCCCC1)c1ccc(Cl)cc1	i	/
Cc1ccc(CNC(=O)CSc2nnc(CCn3ccc(=O)[nH]c3=O)o2)cc1	i	i
Cc1onc(-c2ccccc2Cl)c1C(=O)N1CCN(Cc2nnnn2-c2ccc(F)c(F)c2)CC1	+	i
CCOC(=O)CC(=O)CSc1cc(C)c(C#N)c2nc3ccccc3n12	i	i
Cc1ccc(S(=O)(=O)NCc2cccnc2)c(C)c1N(C)S(=O)(=O)c1ccc(Cl)cc1	+	i
COc1ccc(S(=O)(=O)NCc2ccccc2)cc1N(C)S(C)(=O)=O	i	/
CCc1nnc(NS(=O)(=O)c2ccc(NC(=O)c3cc4cc([N+](=O)[O-])ccc4s3)cc2)s1	+	/
S=c1nc(-c2ccc(Br)cc2)n(Cc2ccco2)c2c1CCCC2	+	/
O=C1CC2(CCN(C(=O)c3ccc(-c4ccccc4)cc3)CC2)Oc2ccccc21	i	/
CCC1CCCCN1S(=O)(=O)c1cc(C)c(Br)cc1C (stereo not drawn)	i	/
CN1CCN(C(=O)C(=O)Nc2c3c(nn2-c2cccc(Cl)c2)CSC3)CC1	i	i
CC1=C(C(=O)Nc2cccc(C(F)(F)F)c2)C(c2ccc(C)cc2)C2=C(CCCC2=O)N1 (stereo not drawn)	+	/
O=S(=O)(Oc1c(Cl)cc(Cl)c2cccnc12)N1CCCCCC1	i	/
CN(C)CCN(C(=O)CCCS(=O)(=O)c1ccc(F)cc1)c1nc2ccc([N+](=O)[O-])cc2s1	+	/
COc1ccc(-c2ccc(C)c(NC(=O)c3ccccc3OC)c2)nn1	+	i
CS(=O)(=O)N1CCC(C(=O)N2CCN(c3ccc(-c4ccco4)nn3)CC2)CC1	i	i
CCOCCn1c(=NC(=O)c2ccn(C)n2)sc2cc(C(=O)OCC)ccc21	+	i
CCCCOc1ccc(S(=O)(=O)Nc2cccc(-c3ccc(=O)n(C)n3)c2)cc1	i	i
COc1ccc(S(=O)(=O)CCC(=O)N(CCN(C)C)c2nc3ccc([N+](=O)[O-])cc3s2)cc1	+	/
CCS(=O)(=O)N1CCCc2cc(NC(=O)Nc3ccc(OC)cc3)ccc21	i	i
COc1ccc(S(=O)(=O)N2CCCCC2CCNC(=O)C(=O)Nc2ccccc2C#N)cc1 (stereo not drawn)	i	/
SMILES	GluA2 TARP mod	GIRK2 activator
O=C(c1ccc(S(=O)(=O)N2CCOCC2)cc1)N(C(=O)N1CCCCC1)c1cccc(Cl)c1	+	i
CC1CS(=O)(=O)N(c2ccc(S(=O)(=O)N(C)Cc3ccccc3)cc2)C1=O (stereo not drawn)	i	i
CN1C(=O)C(C)(C)COc2ccc(NS(=O)(=O)C3CCCCC3)cc21	i	i
Cc1nc(NCC2CCCO2)nc(Nc2ccc(F)cc2)c1[N+](=O)[O-] (stereo not drawn)	i	i
COc1cccc(OC)c1C(=O)Nc1ccc(OC(C)C)cc1	i	i
O=C(Nc1ccc2nccnc2c1)c1ccc2c(c1)OCCO2	+	i
Cn1nnc2c(NCCCN3CCCC3=O)ncnc21	i	i
CCn1nccc1C(=O)Nc1ccc(C(C)=O)cc1	i	i
COc1ccc(CCS(=O)(=O)NCC(O)c2ccc(C(F)(F)F)cc2)cc1 (stereo not drawn)	+	i
CN(C)CCNc1cc(C(C)(C)C)nc2c(-c3ccccc3)cnn12	+	i
O=C(NCC(O)c1ccc(C(F)(F)F)cc1)c1ccc(-c2ccccc2)cc1 (stereo not drawn)	/	i
COc1ccc(-c2nnc(NC(=O)c3ccc(F)cc3)o2)cc1OC	i	i
COC(=O)c1cccc(NS(=O)(=O)c2ccc(F)cc2)c1C	i	/
Cc1cc2c(cc1C)NC(CC(=O)NCC(C)C)C(=O)N2 (stereo not drawn)	i	/
C=CCNc1oc(-c2ccco2)nc1S(=O)(=O)c1ccc(C)cc1	i	i
NCC(O)(c1ccccc1)C1CC1 (stereo not drawn)	i	i
CCOC(=O)N1CCN(/C=C(\C#N)S(=O)(=O)c2ccc(C)c(C)c2)CC1	i	i
CC1CCN(C(=O)CSc2ccnc3c2c(=O)n(C)c(=O)n3C)CC1	i	/
Nc1nc2ccc(S(=O)(=O)N3CCCCC3)cc2s1	+	i
CCOC(=O)C1C(=O)CC(C)(O)C(C(=O)OCC)C1c1cccs1 (stereo not drawn)	i	i

Assay outcomes from PubChem.
